Compounds without any hit were thinned out: in the full panel of roughly 83,000, 20% have a hit.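 Each cell line was grown in a 96-well plate and treated with one concentration of compound for 48 hours. Values below 10 were considered active.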 Values without a mark were called inactive. Active and inactive are the calls of the source.

The subject of one assay is ACHN renal. The experiment in a line: NCI-60 one-dose screen, 48 h (100 = growth as untreated, 0 = no growth, -100 = all killed). Particulars: 10 µM unless noted.
Turning to `CC[n+]1ccc2c(c1)C(=O)c1nccc3c1c-2nc1ccccc13`, the growth is 6.37% (active).

`COc1ccc(-c2csc(NC(=O)CN3CCN(c4cc5c(cc4F)c(=O)c(C(=O)O)cn5C4CC4)CC3)n2)cc1`: the growth is 11.8%.

On to `O=C1c2cc3c(cc2-c2c1c1cc(F)c(F)cc1c(=O)n2C[C@H](O)CO)OCO3`, for which the growth is -61.5% (active).

With `Cn1c2ccccc2c2c3c(c4c5ccccc5n(CCCCCC#N)c4c21)C(=O)N(O)C3=O`, the growth was -0.622% (active).

Take `CCOC(=O)c1c2c(n3ccc(NC(=O)CCN4CCOCC4)cc13)C(=O)c1ncccc1C2=O`: the growth was 16.5%.

Take `Oc1ccccc1N=Cc1c(O)ccc2ccccc12`: the growth was 59.3%.

Consider `O=c1ccc2cc3ccccc3cc2[nH]1`, for which the growth is 108%.

Turning to `O=C(Nc1ccc(Oc2ccc(F)cc2)c(Cl)c1)c1cccnc1`, the growth was 99.5%.

In the case of `CCCCCCCCCc1cc(CN2CCCCC2)c(O)c(CN2CCCCC2)c1`, the growth was 63.5%.

With `CC/C(Cc1ccccc1)=C(\c1ccc(OCCN2CCCC2)cc1)c1ccc(OC(C)=O)cc1`, the growth was 89.7%.

Take `C=C1CC[C@@H]2[C@](C)(COC(C)=O)[C@H](OC(C)=O)CC[C@@]2(C)[C@@H]1CC(Nc1ccc(S(=O)(=O)Nc2nc(C)cc(C)n2)cc1)C1=CCOC1=O` (stereo partly specified): the growth was 71.6%.

For `COc1ccc2c(c1)C(=O)/C(=C/c1cccc(OCC(=O)Nc3nc4c(s3)CCCC4)c1)O2`, the growth is -73.4% (active).

Take `O=C([C@@H](COCc1ccccc1)N1C(=O)[C@@H](N2C(=O)OC[C@@H]2c2ccccc2)[C@H]1/C=C/c1ccccc1)N1CCC(CCN2CCCCC2)CC1`: the growth was 99%.

Turning to `O=c1[nH]c(-c2ccccn2)nc2sc3c(c12)CCCCC3`, the growth was 36.2%.

Turning to `NC1=CC(=O)C(=O)c2ccccc21`, the growth is 85.2%.

Regarding `CN1CCOCCOCCOc2ccccc2NC(=O)c2nc(cnc2N)-c2ccc(cc2)S1(=O)=O`, the growth is 8.87% (active).

Turning to `COc1ccc(S(=O)(=O)NCCCNc2nccc(-c3c(-c4cccc(N)c4)nc4sccn34)n2)cc1`, the growth was 78.8%.

`COc1ccccc1N1CCN(CCn2c(=O)c3c(c4ccccc4n3C)n(C)c2=O)CC1`: the growth was 98.5%.

With `COc1cnc2c(c1)C(=O)c1c-2n(CCCBr)c(=O)c2cc([N+](=O)[O-])ccc12`, the growth was 3.87% (active).

As for `O=C(C[C@@H](C(=O)NCc1cccc(C(F)(F)F)c1)N1C(=O)[C@@H](N2C(=O)OC[C@@H]2c2ccccc2)[C@H]1/C=C/c1ccccc1)NC1CCN(Cc2ccccc2)CC1`, the growth is 96.2%.

Turning to `CCCCCCNC(=O)Oc1ccc(/C(=C(\C)c2ccccc2)c2ccc(OCCN(CC)CC)cc2)cc1`, the growth was 88.1%.

Regarding `CC#CC#Cc1cccc(=O)o1`, the growth was 68.5%.

Take `CCCCCCCCCCCCNC(=O)[C@H]1CSC(c2ccc(OC)c(F)c2)N1` (stereo partly specified): the growth was -100% (active).

As for `O=C(CN1CCN(c2cc3c(cc2F)c(=O)c(C(=O)N/N=C/c2ccccc2)cn3C2CC2)CC1)N/N=C\c1ccccc1`, the growth is 72%.

For `CNc1nc(C)c(-c2nc(Nc3cccc(S(N)(=O)=O)c3)ncc2F)s1`, the growth is 2.7% (active).

As to `CC1=CC(=O)CC(C)(C)[C@@]1(O)/C=C/[C@@H](C)O`, the growth was 109%.

In the case of `CC(=O)Nc1ccc2c(c1)c(NC(C)=O)nn2C(=O)Nc1ccc(Cc2ccccc2)cc1`, the growth was 65.8%.

With `Cn1c2ccccc2c2c3c(c4c5ccccc5[nH]c4c21)C(=O)N(N)C3=O`, the growth was 14.2%.

For the compound `COc1cc(OC)c(/C=C/C(=O)c2c(OC)cc(OC)cc2OC)c(OC)c1`, the growth is 35.9%.

Regarding `CCCCCCCCCCCCCCCCCCNC(=O)[C@H]1CSC(c2ccc(OC)c(F)c2)N1` (stereo partly specified), the growth is 87.8%.

In the case of `O=C1c2cc3c(cc2-c2c1c1cc(Cl)c(Cl)cc1c(=O)n2C[C@H](O)CO)OCO3`, the growth was -47.2% (active).

For the compound `COc1cc2nc3cc([N+](=O)[O-])ccc3c(NCCCNCC(C)(C)O)c2cc1OC`, the growth was 1.58% (active).

`CC(C)C1=C[C@@]23CC[C@@H]4[C@](C)(CCC[C@@]4(C)C(=O)OCC#CCN4CCCC4)[C@H]2C[C@@H]1[C@H]1C(=O)OC(=O)[C@H]13`: the growth was 95.9%.

For the compound `CN(C)c1ccc(/C=C(\C#N)c2nc3ccccc3s2)cc1`, the growth is 101%.

In the case of `COc1ccc(Cl)cc1Nc1nc(C(F)(F)F)ccc1C(=O)N/N=C/c1cccnc1`, the growth was 36.7%.

As for `CC(=O)C1=C(O)C=C2Oc3c(C(=O)/C=C/c4ccccc4)c(O)c(C)c(O)c3[C@]2(C)C1=O`, the growth was 48.2%.

As to `Cn1c(=O)c2c(ncn2CC[N+](C)(C)C)n(C)c1=O`, the growth was 110%.

For the compound `OC(c1cc(-c2ccccc2)nc2ccc(Cl)cc12)C1CCCCN1` (stereo unspecified), the growth was 22.1%.

Another assay has as its system CAKI-1 renal. Described as above. Particulars: 10 µM unless noted.
As to `CC[n+]1ccc2c(c1)C(=O)c1nccc3c1c-2nc1ccccc13`, the growth is 24.7%.

With `COc1ccc(-c2csc(NC(=O)CN3CCN(c4cc5c(cc4F)c(=O)c(C(=O)O)cn5C4CC4)CC3)n2)cc1`, the growth was 21.3%.

As for `O=C1c2cc3c(cc2-c2c1c1cc(F)c(F)cc1c(=O)n2C[C@H](O)CO)OCO3`, the growth was -4.95% (active).

Consider `Cn1c2ccccc2c2c3c(c4c5ccccc5n(CCCCCC#N)c4c21)C(=O)N(O)C3=O`, for which the growth is -32.3% (active).

Take `CCOC(=O)c1c2c(n3ccc(NC(=O)CCN4CCOCC4)cc13)C(=O)c1ncccc1C2=O`: the growth is 21.5%.

On to `Oc1ccccc1N=Cc1c(O)ccc2ccccc12`, for which the growth was 47.6%.

As to `O=c1ccc2cc3ccccc3cc2[nH]1`, the growth is 78.4%.

Take `O=C(Nc1ccc(Oc2ccc(F)cc2)c(Cl)c1)c1cccnc1`: the growth is 86.9%.

Take `CCCCCCCCCc1cc(CN2CCCCC2)c(O)c(CN2CCCCC2)c1`: the growth is 57.7%.

Consider `CC/C(Cc1ccccc1)=C(\c1ccc(OCCN2CCCC2)cc1)c1ccc(OC(C)=O)cc1`, for which the growth is 86.6%.

In the case of `C=C1CC[C@@H]2[C@](C)(COC(C)=O)[C@H](OC(C)=O)CC[C@@]2(C)[C@@H]1CC(Nc1ccc(S(=O)(=O)Nc2nc(C)cc(C)n2)cc1)C1=CCOC1=O` (stereo partly specified), the growth is 74%.

As for `COc1ccc2c(c1)C(=O)/C(=C/c1cccc(OCC(=O)Nc3nc4c(s3)CCCC4)c1)O2`, the growth is -83.5% (active).

For `O=C([C@@H](COCc1ccccc1)N1C(=O)[C@@H](N2C(=O)OC[C@@H]2c2ccccc2)[C@H]1/C=C/c1ccccc1)N1CCC(CCN2CCCCC2)CC1`, the growth was 99.9%.

As for `O=c1[nH]c(-c2ccccn2)nc2sc3c(c12)CCCCC3`, the growth was 38.5%.

In the case of `NC1=CC(=O)C(=O)c2ccccc21`, the growth was 91.3%.

`CN1CCOCCOCCOc2ccccc2NC(=O)c2nc(cnc2N)-c2ccc(cc2)S1(=O)=O`: the growth was 53.7%.

Take `COc1ccc(S(=O)(=O)NCCCNc2nccc(-c3c(-c4cccc(N)c4)nc4sccn34)n2)cc1`: the growth was 77.5%.

In the case of `COc1ccccc1N1CCN(CCn2c(=O)c3c(c4ccccc4n3C)n(C)c2=O)CC1`, the growth was 101%.

With `COc1cnc2c(c1)C(=O)c1c-2n(CCCBr)c(=O)c2cc([N+](=O)[O-])ccc12`, the growth was 2.8% (active).

For `O=C(C[C@@H](C(=O)NCc1cccc(C(F)(F)F)c1)N1C(=O)[C@@H](N2C(=O)OC[C@@H]2c2ccccc2)[C@H]1/C=C/c1ccccc1)NC1CCN(Cc2ccccc2)CC1`, the growth is 85.2%.

With `CCCCCCNC(=O)Oc1ccc(/C(=C(\C)c2ccccc2)c2ccc(OCCN(CC)CC)cc2)cc1`, the growth is 77%.

Regarding `CC#CC#Cc1cccc(=O)o1`, the growth is 4.28% (active).

For `CCCCCCCCCCCCNC(=O)[C@H]1CSC(c2ccc(OC)c(F)c2)N1` (stereo partly specified), the growth was -97.8% (active).

`O=C(CN1CCN(c2cc3c(cc2F)c(=O)c(C(=O)N/N=C/c2ccccc2)cn3C2CC2)CC1)N/N=C\c1ccccc1`: the growth was 78.1%.

`CNc1nc(C)c(-c2nc(Nc3cccc(S(N)(=O)=O)c3)ncc2F)s1`: the growth was 14.8%.

For the compound `CC1=CC(=O)CC(C)(C)[C@@]1(O)/C=C/[C@@H](C)O`, the growth is 97.2%.

In the case of `CC(=O)Nc1ccc2c(c1)c(NC(C)=O)nn2C(=O)Nc1ccc(Cc2ccccc2)cc1`, the growth is 49.2%.

For `Cn1c2ccccc2c2c3c(c4c5ccccc5[nH]c4c21)C(=O)N(N)C3=O`, the growth was 30.7%.

With `COc1cc(OC)c(/C=C/C(=O)c2c(OC)cc(OC)cc2OC)c(OC)c1`, the growth is 7.16% (active).

On to `CCCCCCCCCCCCCCCCCCNC(=O)[C@H]1CSC(c2ccc(OC)c(F)c2)N1` (stereo partly specified), for which the growth was 52.9%.

As to `O=C1c2cc3c(cc2-c2c1c1cc(Cl)c(Cl)cc1c(=O)n2C[C@H](O)CO)OCO3`, the growth is -0.657% (active).

For the compound `COc1cc2nc3cc([N+](=O)[O-])ccc3c(NCCCNCC(C)(C)O)c2cc1OC`, the growth was 18.4%.

For the compound `CC(C)C1=C[C@@]23CC[C@@H]4[C@](C)(CCC[C@@]4(C)C(=O)OCC#CCN4CCCC4)[C@H]2C[C@@H]1[C@H]1C(=O)OC(=O)[C@H]13`, the growth is 83.6%.

For the compound `CN(C)c1ccc(/C=C(\C#N)c2nc3ccccc3s2)cc1`, the growth is 89.2%.

As for `COc1ccc(Cl)cc1Nc1nc(C(F)(F)F)ccc1C(=O)N/N=C/c1cccnc1`, the growth was 43.2%.

For the compound `CC(=O)C1=C(O)C=C2Oc3c(C(=O)/C=C/c4ccccc4)c(O)c(C)c(O)c3[C@]2(C)C1=O`, the growth was 46.7%.

As to `Cn1c(=O)c2c(ncn2CC[N+](C)(C)C)n(C)c1=O`, the growth was 102%.

Turning to `OC(c1cc(-c2ccccc2)nc2ccc(Cl)cc12)C1CCCCN1` (stereo unspecified), the growth was 34.3%.

(Values after PubChem BioAssay (NCI).)
